Test results published in PubChem BioAssay (Tox21).
Results filed as inconclusive are left out. The source made the active and inactive calls. Unless noted, calls follow the shape of the full dose curve.

Experiments:
[1] = Nuclear factor erythroid 2-related factor 2/antioxidant responsive element (Nrf2/ARE) small molecule agonists: qHTS cell viability counter screen in human keratinocytes (AID 1919968; active = well fitted curve in the direction sought with a large enough effect in the repeat runs; an effect the other way counts as inactive or inconclusive; also: nearly all actives have a fitted effect of over 55% in size)
Procedure, shortened: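 CellTiter-Fluor fluorescence, read 1 h after reagent, gave viability in the same wells as the ARE-luciferase assay. KeratinoSens cells (1,500/well) had 23 h compound exposure at 37 C/5% CO2 following 5 h plating.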

[2] = Nuclear factor erythroid 2-related factor 2/antioxidant responsive element (Nrf2/ARE) small molecule agonists: luciferase reporter gene qHTS assay in human keratinocytes (AID 1919969); also: nearly all actives have a fitted effect of over 35% in size; also: potency is read from the fitted curve at half-maximal effect
[3] = target: KiSS-1 receptor (Homo sapiens) (UniProt Q969F8); test: Human kisspeptin (KISS1R) small molecule agonists, calcium flux assay in KISS1R-HEK293 cells (AID 1920064; active = well fitted curve in the direction sought with a large enough effect in the repeat runs; an effect the other way counts as inactive or inconclusive)
KiSS-1 receptor (Homo sapiens), sequence (Q969F8 whole entry, looked up): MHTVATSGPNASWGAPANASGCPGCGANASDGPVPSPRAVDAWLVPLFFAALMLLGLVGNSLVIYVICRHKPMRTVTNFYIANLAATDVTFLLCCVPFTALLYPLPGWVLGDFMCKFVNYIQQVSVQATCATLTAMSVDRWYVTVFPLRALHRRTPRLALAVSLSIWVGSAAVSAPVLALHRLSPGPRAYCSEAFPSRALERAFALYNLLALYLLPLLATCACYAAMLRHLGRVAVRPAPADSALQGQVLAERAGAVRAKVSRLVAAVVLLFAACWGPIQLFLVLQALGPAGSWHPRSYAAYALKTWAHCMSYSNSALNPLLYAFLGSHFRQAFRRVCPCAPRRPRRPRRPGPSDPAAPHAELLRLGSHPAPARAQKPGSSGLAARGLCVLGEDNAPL
Procedure, shortened: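 Agonist mode: intracellular calcium rise tracked at 1 s intervals over 3 min (480/540 nm) immediately after compound addition to dye-loaded KISS1R-HEK293 stable cells. Each compound tested at 15 concentrations in triplicate.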

[4] = G protein-coupled receptor (GPCR) small molecule agonists, calcium flux assay: HEK293 wild type cell line counter screen (AID 1920065)
Procedure, shortened: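 Calcium flux counter screen: compound added in agonist mode at 15 concentrations in triplicate to dye-loaded parental HEK293 cells. Fluorescence (480/540) read kinetically for 3 min; ATP served as positive control.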

[5] = p53 small molecule agonists, cell-based qHTS assay with human liver microsomes (AID 1963577)
Procedure, shortened: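 Compounds act here after metabolic activation: human liver microsomes and NADPH, both at 0.5 mg/mL final, were co-added to p53RE-bla cells. Incubation ran 16 h at 37 C, followed by LiveBLAzer detection.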

[6] = p53 small molecule agonists, cell-based qHTS assay with rat liver microsomes (AID 1963578)
Procedure, shortened: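 Read-out is beta-lactamase reporter fluorescence (LiveBLAzer, 2 h, room temperature, dark) in p53RE-bla cells treated 16 h at 37 C with compound, rat liver microsomes and NADPH, both 0.5 mg/mL final.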

[7] = p53 small molecule agonists, cell-based qHTS assay with human liver microsomes: qHTS cell viability counter screen (AID 1963579); also: nearly all actives have a fitted effect of over 45% in size; also: potency is read from the fitted curve at half-maximal effect
Procedure, shortened: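 Cells carrying the p53 response-element beta-lactamase reporter are treated for 16 h at 37 C with test compounds in the presence of human liver microsomes and NADPH (both 0.5 mg/mL final); ATP-based CellTiter-Glo luminescence then reports viability.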

[8] = p53 small molecule agonists, cell-based qHTS assay: qHTS cell viability counter screen (AID 1963581); also: nearly all actives have a fitted effect of over 45% in size; also: potency is read from the fitted curve at half-maximal effect
Procedure, shortened: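 Counter screen read by CellTiter-Glo luminescence (ATP content, 30 min at room temperature), run in the same wells as the beta-lactamase reporter read. HCT-116 p53RE-bla cells saw compounds for 16 h at 37 C.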

[9] = p53 small molecule agonists, cell-based qHTS assay (AID 1963582; active = well fitted activation curve with a large enough effect in the signal ratio in the repeat runs, not every such curve was filed as active; the % refers to the signal ratio)
Procedure, shortened: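 Read-out is beta-lactamase FRET fluorescence after 2 h at room temperature with LiveBLAzer B/G substrate. p53 response element-bla cells were treated 16 h at 37 C with compounds in DMSO, added 5 h after seeding.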

[10] = target: 5-hydroxytryptamine receptor 2A (Homo sapiens) (UniProt P28223); test: 5-hydroxytryptamine receptor 2A (HTR2A) small molecule agonists, cell-based qHTS assay (AID 1963587); also: nearly all actives have a fitted effect of over 30% in size
5-hydroxytryptamine receptor 2A (Homo sapiens), sequence (P28223 whole entry, looked up): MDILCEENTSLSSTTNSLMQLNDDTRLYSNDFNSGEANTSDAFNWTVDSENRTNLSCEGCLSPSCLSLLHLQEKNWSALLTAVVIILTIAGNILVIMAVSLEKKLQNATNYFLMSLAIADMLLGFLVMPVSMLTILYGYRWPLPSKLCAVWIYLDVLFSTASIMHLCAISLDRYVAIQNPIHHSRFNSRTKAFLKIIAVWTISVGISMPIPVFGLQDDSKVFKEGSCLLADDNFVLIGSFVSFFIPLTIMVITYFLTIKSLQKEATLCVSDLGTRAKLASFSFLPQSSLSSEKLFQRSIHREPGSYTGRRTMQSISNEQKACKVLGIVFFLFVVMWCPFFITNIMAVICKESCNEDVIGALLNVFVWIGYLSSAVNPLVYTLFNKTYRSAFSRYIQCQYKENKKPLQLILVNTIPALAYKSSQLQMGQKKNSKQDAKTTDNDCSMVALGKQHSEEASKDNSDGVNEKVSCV
Procedure, shortened: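 Kinetic calcium-flux fluorescence (2 min, 1 sec intervals) after compound addition in agonist mode. HTR2A-CHO cells were cultured 18 h, then dye-loaded 1 h at 37 C.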

[11] = target: Muscarinic acetylcholine receptor M1 (Homo sapiens) (UniProt P11229); test: Cholinergic receptor muscarinic 1 (CHRM1) small molecule antagonists, cell-based qHTS assay (AID 1963588); also: nearly all actives have a fitted effect of over 40% in size
Muscarinic acetylcholine receptor M1 (Homo sapiens), sequence (P11229 whole entry, looked up): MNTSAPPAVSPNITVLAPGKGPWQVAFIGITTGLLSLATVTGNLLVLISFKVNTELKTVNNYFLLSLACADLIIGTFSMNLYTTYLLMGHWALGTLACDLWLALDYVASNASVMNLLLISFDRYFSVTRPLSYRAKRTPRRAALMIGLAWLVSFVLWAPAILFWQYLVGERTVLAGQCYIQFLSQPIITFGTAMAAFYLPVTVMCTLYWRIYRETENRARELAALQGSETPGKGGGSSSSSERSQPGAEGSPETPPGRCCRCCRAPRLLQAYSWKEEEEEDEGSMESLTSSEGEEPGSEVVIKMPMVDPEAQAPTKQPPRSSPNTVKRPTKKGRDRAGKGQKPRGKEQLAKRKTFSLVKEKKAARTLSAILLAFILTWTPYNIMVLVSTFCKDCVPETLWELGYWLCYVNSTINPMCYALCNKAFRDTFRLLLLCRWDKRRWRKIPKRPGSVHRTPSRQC
Procedure, shortened: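 Compounds were tested at 15 concentrations in three independent runs. Dye-loaded CHRM1-CHO cells were exposed 5 min at room temperature before stimulation by acetylcholine added at 50nM. Intracellular calcium was read kinetically on FDSS for 3 min.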

[12] = target: Muscarinic acetylcholine receptor M1 (Homo sapiens) (UniProt P11229); test: Cholinergic receptor muscarinic 1 (CHRM1) small molecule agonists, cell-based qHTS assay (AID 1963589); also: nearly all actives have a fitted effect of over 35% in size
Procedure, shortened: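 Agonist-mode calcium-flux screen: compounds at 15 concentrations, three independent runs, were pin-transferred onto dye-loaded human CHRM1-CHO cells. Fluorescence was then recorded kinetically every second over minutes.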

[13] = target: D(2) dopamine receptor (Homo sapiens) (UniProt P14416); test: Dopamine D2 receptor (DRD2) small molecule agonists, cell-based qHTS assay (AID 1963594); also: nearly all actives have a fitted effect of over 35% in size
D(2) dopamine receptor (Homo sapiens), sequence (P14416 whole entry, looked up): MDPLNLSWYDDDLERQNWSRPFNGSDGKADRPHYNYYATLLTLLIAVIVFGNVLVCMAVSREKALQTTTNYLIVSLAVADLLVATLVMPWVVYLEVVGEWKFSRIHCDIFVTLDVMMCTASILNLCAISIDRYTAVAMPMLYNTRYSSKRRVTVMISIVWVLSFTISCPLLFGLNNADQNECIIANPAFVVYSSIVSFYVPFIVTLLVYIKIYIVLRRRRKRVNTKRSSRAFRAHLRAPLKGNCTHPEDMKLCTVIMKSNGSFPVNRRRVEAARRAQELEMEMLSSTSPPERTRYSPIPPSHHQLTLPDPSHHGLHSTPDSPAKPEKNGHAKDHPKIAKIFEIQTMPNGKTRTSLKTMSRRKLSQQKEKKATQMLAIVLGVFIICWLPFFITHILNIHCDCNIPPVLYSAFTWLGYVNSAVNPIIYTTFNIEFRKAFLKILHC
Procedure, shortened: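 cAMP accumulation in DRD2-HEK293 cells measured by HTRF after 1 h detection; compounds added 10 min before NKH477 (200nM […]) forskolin-analogue stimulation, 30 min at room temperature, with Ro20-1724 present at 0.1 mM final.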

[14] = target: D(2) dopamine receptor (Homo sapiens) (UniProt P14416); test: Dopamine D2 receptor (DRD2) small molecule antagonists, cell-based qHTS assay (AID 1963595; active = well fitted inhibition curve with a large enough effect in the signal ratio in the repeat runs, with a control signal flat; the % refers to the signal ratio)
Procedure, shortened: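 HEK293 cells stably expressing DRD2, preincubated with 0.1 mM Ro20-1724 and compounds 10 min, were stimulated with 200 nM NKH477 plus 12 nM quinpirole for 30 min at room temperature; cAMP measured by HTRF (665/620 nm).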

[15] = p53 small molecule agonists, cell-based qHTS assay with rat liver microsomes: qHTS cell viability counter screen (AID 1963580); also: nearly all actives have a fitted effect of over 45% in size
Procedure, shortened: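 Cytotoxicity counter screen: intracellular ATP read by CellTiter-Glo luminescence in the p53 reporter wells. HCT-116 p53RE-bla cells were treated for 16 h at 37 C alongside rat liver microsomes and NADPH, each 0.5 mg/mL final.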

[16] = cAMP Responsive Elements (CRE) small molecule agonists, cell-based qHTS assay (AID 1963590)
Procedure, shortened: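 Agonist mode: compound added to CRE-bla HEK 293T cells (2,000/well, 18 h after plating) for 3 h at 37 C/5% CO2. Reporter activity detected via FRET beta-lactamase substrate, 2 h room-temperature loading.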

[17] = cAMP Responsive Elements (CRE) small molecule antagonists, cell-based qHTS assay (AID 1963591; active = well fitted inhibition curve with a large enough effect in the signal ratio in the repeat runs, not every such curve was filed as active; the % refers to the signal ratio)
Procedure, shortened: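 Antagonist mode: compounds are added alongside the adenylyl cyclase activator NKH477 (0.25 uM final) to CRE-bla HEK293T cells for 3 h. LiveBLAzer FRET substrate, 2 h at room temperature, reports bla expression.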

[18] = target: Beta-2 adrenergic receptor (Homo sapiens) (UniProt P07550); test: Adrenergic beta2 receptor (ADRB2) small molecule antagonists, cell-based qHTS assay (AID 1963592); also: series mostly up to about 92 µM; nearly all actives have a fitted effect of over 50% in size
Beta-2 adrenergic receptor (Homo sapiens), sequence (P07550 whole entry, looked up): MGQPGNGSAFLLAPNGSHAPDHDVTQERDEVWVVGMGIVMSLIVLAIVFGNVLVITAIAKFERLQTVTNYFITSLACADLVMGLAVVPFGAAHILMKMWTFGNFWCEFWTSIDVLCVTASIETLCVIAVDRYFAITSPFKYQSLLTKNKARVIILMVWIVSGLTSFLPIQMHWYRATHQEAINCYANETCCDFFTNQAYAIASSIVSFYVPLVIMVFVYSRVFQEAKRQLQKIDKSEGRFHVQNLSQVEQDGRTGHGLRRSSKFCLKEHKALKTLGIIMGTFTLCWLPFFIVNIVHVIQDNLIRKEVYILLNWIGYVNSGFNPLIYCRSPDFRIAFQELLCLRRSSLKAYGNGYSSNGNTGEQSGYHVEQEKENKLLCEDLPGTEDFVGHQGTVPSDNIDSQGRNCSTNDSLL
Procedure, shortened: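 Assay format: CHO-ADRB2 cells, 18-20hr seeding at 37C/5% CO2, then compound plus 1nM isoproterenol agonist mix for 0.5hr RT. Homogeneous time-resolved fluorescence cAMP detection after 1hr, expressed as 665/615 nm ratio.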

[19] = target: 5-hydroxytryptamine receptor 2A (Homo sapiens) (UniProt P28223); test: 5-hydroxytryptamine receptor 2A (HTR2A) small molecule antagonists, cell-based qHTS assay (AID 1963586); also: nearly all actives have a fitted effect of over 45% in size
Procedure, shortened: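 CHO cells stably expressing human HTR2A were plated for 18 h at 37 C, then loaded with calcium dye for 1 h. Compounds were preincubated 5 min at room temperature before DOI (4 nM solution) was added. Kinetic fluorescence was read for 3 min.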
% is scaled to controls: 0 for no effect and ±100 for the full control effect.

O=C(O)c1cccc(-c2noc(-c3ccccc3F)n2)c1
active: Potency [7] 15.8 µM | Potency [8] 15.8 µM
inactive: Potency [1] | Potency [2] | outcome [3] | outcome [4] | Potency [5] | Potency [6] | Potency [9] | Potency [10] | Potency [11] | Potency [12] | Potency [13] | Potency [14]

CC1=CC(=O)CC(C)(C)C1=O
inactive: Potency [1] | Potency [2] | outcome [3] | outcome [4] | Potency [5] | Potency [6] | Potency [7] | Potency [15] | Potency [8] | Potency [9] | Potency [12] | Potency [16] | Potency [17] | Potency [18] | Potency [13] | Potency [14]

CCCCCCCCCCCCCCCCCCO
inactive: Potency [1] | Potency [2] | outcome [3] | outcome [4] | Potency [5] | Potency [6] | Potency [7] | Potency [15] | Potency [8] | Potency [9] | Potency [10] | Potency [12] | Potency [16] | Potency [17] | Potency [18] | Potency [14]

CC1(C)S[C@@H]2[C@H](NC(=O)Cc3ccccc3)C(=O)N2[C@H]1C(=O)O (tested in a mixture with another compound)
inactive: Potency [1] | Potency [2] | outcome [3] | outcome [4] | Potency [5] | Potency [6] | Potency [7] | Potency [15] | Potency [8] | Potency [9] | Potency [16] | Potency [17] | Potency [18] | Potency [14]

C[n+]1ccccc1/C=N/O
inactive: Potency [1] | Potency [2] | outcome [3] | outcome [4] | Potency [5] | Potency [6] | Potency [7] | Potency [15] | Potency [8] | Potency [9] | Potency [16] | Potency [17] | Potency [18] | Potency [13] | Potency [14]

CCC(Cc1ccccc1)(C(=O)c1ccc(N2CCOCC2)cc1)N(C)C (stereo unspecified)
active: Potency [2] 68.6 µM
inactive: Potency [1] | outcome [3] | outcome [4] | Potency [5] | Potency [6] | Potency [7] | Potency [15] | Potency [8] | Potency [9] | Potency [19] | Potency [10] | Potency [12] | Potency [18] | Potency [13]

CCn1cc(C(=O)O)c(=O)c2cnc(N3CCCC3)nc21
inactive: activity change, negative = cytotoxicity [1] -0.789% [at 8.39 µM] | activity, positive = activation [2] 0.384% [at 8.39 µM] | activation [3] 2.91% [at 6.97 µM] | activation [4] 0.533% [at 5.23 µM] | activation [5] 10.8% [at 5.99 µM] | activation [6] -0.037% [at 5.99 µM] | activity change, negative = cytotoxicity [7] 17.3% [at 5.99 µM] | activity change, negative = cytotoxicity [15] -0.816% [at 5.99 µM] | activity change, negative = cytotoxicity [8] -0.227% [at 5.99 µM] | activation [9] 1.25% [at 5.99 µM] | activation [16] -3.86% [at 8.39 µM] | activity change, negative = inhibition [17] -10.5% [at 8.39 µM] | activity change, negative = inhibition [18] -0.194% [at 8.39 µM] | activity change, negative = inhibition [14] 2.86% [at 8.38 µM]

O=C1CCC(C2CCCCC2)CC1
inactive: Potency [1] | Potency [2] | outcome [3] | outcome [4] | Potency [5] | Potency [6] | Potency [7] | Potency [15] | Potency [8] | Potency [19] | Potency [10] | Potency [11] | Potency [12] | Potency [17] | Potency [18] | Potency [13] | Potency [14]
